The values that follow come from PubChem BioAssay (NCI).

Compounds without any hit were thinned out: in the full panel of roughly 79,000, 15% have a hit. A number with no mark means an inactive call. Active and inactive are the calls of the source. No stated cut-off is given here; in the data, active means growth inhibition above about 70%; inactive means the rest.

Experiment [1] is described as follows: NCI Yeast Anticancer Drug Screen. Data for the rad50 strain (AID 155).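 Further: 0% = growth of vehicle-only cultures of the same strain.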 To be noted: S. cerevisiae rad50 strain growth inhibition, active compounds read high. Put shortly: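 Cells are treated with compound, grown, and their growth is then scored against vehicle-only cultures of the same repair-deficient yeast strain.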
A short description of experiment [2]: NCI Yeast Anticancer Drug Screen. Data for the mec2-1 strain (AID 157). To be noted: S. cerevisiae mec2-1 strain, active compounds read high. Put shortly: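 Compounds were applied to mec2-1 yeast cells. Their growth was then compared with that of vehicle-treated cultures to give growth inhibition.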
Experiment [3] in a line: NCI Yeast Anticancer Drug Screen. Data for the sgs1 mgt1 strain (AID 161).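 Further: 0% = growth of cultures given vehicle only.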 To be noted: S. cerevisiae sgs1 mgt1 strain, active compounds read high. Put shortly:
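Growth of a repair-deficient yeast mutant was monitored after compound treatment and expressed as inhibition relative to vehicle-treated cultures.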

The nature of experiment [4]: NCI Yeast Anticancer Drug Screen. Data for the cln2 rad14 strain (AID 165).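 Further: 0% = growth equal to vehicle treated cultures.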 To be noted: S. cerevisiae cln2 rad14 strain, active compounds read high. Put shortly:
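Strain: cln2 rad14 yeast, altered in cell cycle control and DNA damage repair. Read-out: growth inhibition vs vehicle.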

Experiment [5] in a line: NCI Yeast Anticancer Drug Screen. Data for the bub3 strain (AID 167). To be noted: S. cerevisiae bub3 mutant strain, active compounds read high. The procedure, abridged: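 Part of a panel of yeast mutants defective in DNA damage repair or cell cycle regulation. Each strain is grown with compound, and inhibition is calculated relative to solvent-treated cultures.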
The nature of experiment [6]: NCI Yeast Anticancer Drug Screen. Data for the mlh1 rad18 strain (AID 175). To be noted: S. cerevisiae mlh1 rad18 strain growth inhibition, active compounds read high. Put shortly:
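A repair-deficient yeast strain is exposed to test compound, and growth is scored relative to vehicle-treated controls.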

The mark [7] stands for this setting: at 5.0 µM (retest, dose inferred, filed as 0.5).
Setting [8] is: at 50.0 µM (retest, dose inferred, filed as 5.0).

`CC(=O)OC1CC2Cc3ccccc3C3(O)COC213` (stereo not drawn): the growth inhibition in experiment [1] (setting [7]) was -1%; in experiment [1] (setting [8]) it was 48%; in experiment [1] (at 50.0 µM) it was 49.2%; in experiment [2] (setting [7]), 6%; in experiment [2] (setting [8]), 75% (active); in experiment [2] (at 50.0 µM), 45.4%. Also, the growth inhibition in experiment [3] (setting [7]) was 6%; in experiment [3] (setting [8]) it was 76% (active); in experiment [3] (at 50.0 µM), 76.7% (active); in experiment [4] (setting [7]), 3%; in experiment [4] (setting [8]), 17%; in experiment [4] (at 50.0 µM), 14.1%. For the same molecule, the growth inhibition in experiment [5] (setting [7]) is -7%; in experiment [5] (setting [8]), 59%; in experiment [5] (at 50.0 µM) it was 59%; in experiment [6] (setting [7]), -2%; in experiment [6] (setting [8]), 83% (active); in experiment [6] (at 50.0 µM), 31.1%.

Turning to `Cn1c(=O)c2c(O)c(-c3ccccc3)c(=O)n3c4ccccc4n(c1=O)c23`, the growth inhibition in experiment [1] (setting [7]) was 19%; in experiment [1] (setting [8]), 48%; in experiment [1] (at 50.0 µM) it was 51.3%; in experiment [2] (setting [7]), 21%; in experiment [2] (setting [8]) it was 51%; in experiment [2] (at 50.0 µM), 27.6%. Moreover, the growth inhibition in experiment [3] (setting [7]) is 28%; in experiment [3] (setting [8]), 68%; in experiment [3] (at 50.0 µM), 64.5%; in experiment [4] (setting [7]) it was 7%; in experiment [4] (setting [8]), 34%; in experiment [4] (at 50.0 µM) it was 19.7%. The growth inhibition in experiment [5] (setting [7]) is 10%; in experiment [5] (setting [8]), 30%; in experiment [5] (at 50.0 µM), 25.9%; in experiment [6] (setting [7]), 18%; in experiment [6] (setting [8]), 59%; in experiment [6] (at 50.0 µM), 50.1%.

On to `O=C(NCCCCCCNC(=O)n1cc(F)c(=O)[nH]c1=O)NC1C(O)OC(CO)C(O)C1O` (stereo not drawn), for which the growth inhibition in experiment [1] (setting [7]) is 63%; in experiment [1] (setting [8]) it was 89% (active); in experiment [1] (at 50.0 µM), 93.9% (active); in experiment [2] (setting [7]), 80% (active); in experiment [2] (setting [8]), 96% (active); in experiment [2] (at 50.0 µM) it was 97.6% (active). For the same molecule, the growth inhibition in experiment [3] (setting [7]) was 83% (active); in experiment [3] (setting [8]), 93% (active); in experiment [3] (at 50.0 µM) it was 93.1% (active); in experiment [4] (setting [7]), 34%; in experiment [4] (setting [8]) it was 84% (active); in experiment [4] (at 50.0 µM), 51%. Also, the growth inhibition in experiment [5] (setting [7]) is 22%; in experiment [5] (setting [8]) it was 90% (active); in experiment [5] (at 50.0 µM), 80% (active); in experiment [6] (setting [7]) it was 48%; in experiment [6] (setting [8]), 90% (active); in experiment [6] (at 50.0 µM), 88.2% (active).

Consider `O=C1C=C(c2ccccc2)O/C1=C/C(=O)c1ccc(Cl)cc1`, for which the growth inhibition in experiment [1] (setting [7]) is 32%; in experiment [1] (setting [8]), 32%; in experiment [1] (at 50.0 µM), 53.3%; in experiment [2] (setting [7]) it was 32%; in experiment [2] (setting [8]) it was 32%; in experiment [2] (at 50.0 µM) it was 65.2%. In addition, the growth inhibition is 40% in experiment [3] (setting [7]); 40% in experiment [3] (setting [8]); 79% (active) in experiment [3] (at 50.0 µM); 11% in experiment [4] (setting [7]); 11% in experiment [4] (setting [8]); 39.6% in experiment [4] (at 50.0 µM). The growth inhibition in experiment [5] (setting [7]) was 16%; in experiment [5] (setting [8]), 16%; in experiment [5] (at 50.0 µM), 65%; in experiment [6] (setting [7]), 32%; in experiment [6] (setting [8]), 32%; in experiment [6] (at 50.0 µM), 52.9%.

As for `CN(C)CCCN=c1c2ccccc2n(O)c2ccccc12`, the growth inhibition in experiment [1] (setting [7]) is -8%; in experiment [1] (setting [8]) it was -6%; in experiment [1] (at 50.0 µM), -27.9%; in experiment [2] (setting [7]) it was -16%; in experiment [2] (setting [8]), -19%; in experiment [2] (at 50.0 µM) it was -6.95%. In addition, the growth inhibition in experiment [3] (setting [7]) is -16%; in experiment [3] (setting [8]), -3%; in experiment [3] (at 50.0 µM), -32.5%; in experiment [4] (setting [7]), 22%; in experiment [4] (setting [8]), 20%; in experiment [4] (at 50.0 µM) it was 24.7%. Moreover, the growth inhibition is -4% in experiment [5] (setting [7]); -20% in experiment [5] (setting [8]); -9.35% in experiment [5] (at 50.0 µM); -20% in experiment [6] (setting [7]); -16% in experiment [6] (setting [8]); 8.3% in experiment [6] (at 50.0 µM).

Consider `COC(=O)c1ccc2ccccc2c1C(=O)c1ccc(F)cc1`, for which the growth inhibition in experiment [1] (setting [7]) is -1%; in experiment [1] (setting [8]), 94% (active); in experiment [1] (at 50.0 µM), 96.8% (active); in experiment [2] (setting [7]), 2%; in experiment [2] (setting [8]), 96% (active); in experiment [2] (at 50.0 µM) it was 95.5% (active). The growth inhibition in experiment [3] (setting [7]) was 4%; in experiment [3] (setting [8]), 95% (active); in experiment [3] (at 50.0 µM) it was 96.2% (active); in experiment [4] (setting [7]) it was 11%; in experiment [4] (setting [8]), 90% (active); in experiment [4] (at 50.0 µM) it was 61.7%. Moreover, the growth inhibition is 25% in experiment [5] (setting [7]); 97% (active) in experiment [5] (setting [8]); 97.4% (active) in experiment [5] (at 50.0 µM); 2% in experiment [6] (setting [7]); 95% (active) in experiment [6] (setting [8]); 95% (active) in experiment [6] (at 50.0 µM).
